This passage reports composite z-score, composite Z-score and z-score results from PubChem BioAssay.

The source made the active and inactive calls.

One experiment deals with Albumin (Bos taurus) (UniProt P02769). Briefly: compounds binding labelled BSA control protein – biochemical, small-molecule microarray, Alexa647 label, 635/667 nm fluorescence, artefact control for SMM control protein annotation, profiling panel (AID 1118).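 Also: score merges 667 nm emission intensity and signal-to-noise per printed compound spot.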 Conditions: BSA-A647 binding, fluorescence 635 nm, higher = more signal.
Experiment [1] can be described thus: probe aXIP binding to arrayed compounds – biochemical, NeuroSMM set, 635/667 nm fluorescence, primary screen (AID 1119).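 Also: probe is the protein aXip251-270 applied at 1 µg/mL to compound-printed slides; binding of probe to printed compounds measured as 667 nm fluorescence plus signal to noise.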 Conditions: small-molecule microarray, higher = more signal, called active from +8 up or from −8 down.
Experiment [2] can be described thus: probe aNOTCH3 binding on compound microarray – biochemical, small-molecule microarray, 635/667 nm fluorescence, primary screen (AID 1120).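 Also: probe is a biotin-tagged antibody raised against NOTCH3 rather than NOTCH3 protein; score merges spot fluorescence near 667 nm with spot signal to noise.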 The note with it: higher = more signal.
Experiment [3] in a line: probe aNOTCH2 binding on compound microarray – biochemical, small-molecule microarray, 635/667 nm fluorescence, primary screen (AID 1121).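 Also: score merges feature fluorescence read at 667 nm with its signal to noise.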 Conditions: higher = more signal.
The target of experiment [4] is Carbonic anhydrase 2 (Homo sapiens) (UniProt P00918). The experiment can be described thus: compounds binding carbonic anhydrase 2 – biochemical, small-molecule microarray, Alexa647-labelled CAII, profiling panel (AID 1122). The note with it: CAII-A647 binding fluorescence, higher = more signal.
Experiment [5] in a line: COS7 lysate on small-molecule microarray, probe aHis, 635 nm (AID 1123).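 Also: z-score combines 667nm fluorescence intensity with signal-to-noise per printed compound spot.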 The note with it: COS7 cell lysate, fluorescence, higher = more signal.
A short description of experiment [6]: probe aLAP1 signal on lysate-treated microarray – cell lysate, small-molecule microarray, COS7 lysate, primary screen (AID 1124).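 Also: lysate comes from COS7 cells expressing LAP1 and is applied at 0.3 µg/mL; score merges spot fluorescence near 667 nm with signal-to-noise over triplicate slides.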 Conditions: probe aLAP1, fluorescence, higher = more signal.
The test system of another experiment is Sam68 (KHDRBS1). The experiment can be described thus: compounds binding KHDRBS1 protein – biochemical, small-molecule microarray, 635 nm fluorescence, primary screen (AID 1125).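 Also: score merges 667 nm channel intensity with signal to noise over triplicate slides.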 The note with it: higher = more signal.
The test system of experiment [7] is Chordin-like protein 2 (CHRDL2). Briefly: compounds binding chordin-like 2 – biochemical, small-molecule microarray, 635 nm fluorescence, primary screen (AID 1126).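 Also: printed compound slides probed with Chrdl2 protein at 4 µg/mL for 1 h at 4 C; score merges 667 nm emission intensity with signal to noise over three replicate slides.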 The note with it: fluorescence 635 nm, higher = more signal.
Experiment [8] addresses Concanavalin-A (Canavalia ensiformis) (UniProt P02866). Briefly: compounds binding concanavalin A lectin – biochemical, small-molecule microarray, Alexa647 label, 635 nm, artefact control for SMM control protein annotation, primary screen (AID 1127).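 Also: z combines 667 nm emission intensity with signal-to-noise across three replicate slides.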 The note with it: ConA-A647 binding fluorescence, higher = more signal.
Experiment [9] in a line: compounds binding Alexa647 anti-His antibody – biochemical, small-molecule microarray, 635 nm fluorescence, artefact control for SMM control protein annotation, primary screen (AID 1128).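 Also: score merges feature fluorescence with signal-to-noise for each printed compound spot.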 The note with it: higher = more signal.
Experiment [10] relates to Human papillomavirus type 1a E7 protein (residues 1-88). Briefly: HPV1a E7 small-molecule binders, primary screen, biochemical, small-molecule microarray, residues 1-88, 635 nm (AID 1129). The note with it: small-molecule microarray binding, fluorescence 635 nm; higher = more signal.
The target of experiment [11] is Focal adhesion kinase 1 (Homo sapiens) (UniProt Q05397). The experiment can be described thus: PTK2 protein binding on printed compound slides – biochemical, small-molecule microarray, 635/667 nm fluorescence, BSA, DTT, primary screen (AID 1130).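 Also: composite of spot emission at 667 nm and signal to noise over triplicate slides.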 Conditions: 635 nm fluorescence, higher = more signal.
Experiment [12] deals with Fibrinogen (Alexa647-labelled). Briefly: Alexa647-fibrinogen binding to printed small molecules – biochemical, small-molecule microarray, 635/667 nm fluorescence, artefact control for SMM control-protein annotation, profiling panel (AID 1131).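 Also: z-score merges 667 nm fluorescence with per-spot signal-to-noise over triplicate slides.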 The note with it: fibrinogen-A647 binding fluorescence, higher = more signal.
The target in experiment [13] is Follistatin (Homo sapiens) (UniProt P19883). Briefly: FST protein binding to printed compounds – biochemical, small-molecule microarray, 635/667 nm fluorescence, primary screen (AID 1132). Conditions: 635 nm fluorescence, higher = more signal.
Experiment [14] has as its target Fibroblast growth factor 2 (Homo sapiens) (UniProt P09038). The experiment can be described thus: basic fibroblast growth factor binding to printed compounds – biochemical, small-molecule microarray, 635/667 nm fluorescence, primary screen (AID 1133). The note with it: FGF2, fluorescence 635/667, higher = more signal.
A short description of experiment [15]: JC-1 mitochondrial potential readout, lung cancer cells – cell-based, A549, JC-1 fluorescence, basal, 24 h, 100 nL, profiling panel (AID 1138).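 Also: A549 lung adenocarcinoma cells under basal conditions with no added stimulus; test concentration not given here.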 Conditions: higher = more signal.
In another experiment the test system is Lefty1. The experiment can be described thus: Lefty1 protein binding to printed compounds – biochemical, small-molecule microarray, 635/667 nm fluorescence, primary screen (AID 1139). The note with it: fluorescence 635/667, higher = more signal.
Experiment [16] deals with wheat germ agglutinin (Triticum aestivum), Alexa647-labelled. Briefly: Alexa647-WGA lectin binding to printed small molecules – biochemical, small-molecule microarray, 635/667 nm fluorescence, artefact control for SMM control-protein annotation, profiling panel (AID 1140).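 Also: score merges 667 nm feature emission with signal to noise over triplicate slides.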 Conditions: WGA-A647 binding, 635 nm fluorescence, higher = more signal.
The target in experiment [17] is Luciferin 4-monooxygenase (Photinus pyralis) (UniProt P08659). Briefly: inhibition of purified Photinus pyralis luciferase – biochemical, luminescence, purified enzyme, 2006 set, primary screen (AID 1141).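 Also: cell-free assay with purified firefly luciferase at 100 ng per well in PBS; test concentration not given here.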 The note with it: purified firefly luciferase, SteadyGlo luminescence, 30 min; higher = more signal, called active from +8 up or from −8 down.
Sequence of Luciferin 4-monooxygenase (Photinus pyralis) (P08659 whole entry, looked up): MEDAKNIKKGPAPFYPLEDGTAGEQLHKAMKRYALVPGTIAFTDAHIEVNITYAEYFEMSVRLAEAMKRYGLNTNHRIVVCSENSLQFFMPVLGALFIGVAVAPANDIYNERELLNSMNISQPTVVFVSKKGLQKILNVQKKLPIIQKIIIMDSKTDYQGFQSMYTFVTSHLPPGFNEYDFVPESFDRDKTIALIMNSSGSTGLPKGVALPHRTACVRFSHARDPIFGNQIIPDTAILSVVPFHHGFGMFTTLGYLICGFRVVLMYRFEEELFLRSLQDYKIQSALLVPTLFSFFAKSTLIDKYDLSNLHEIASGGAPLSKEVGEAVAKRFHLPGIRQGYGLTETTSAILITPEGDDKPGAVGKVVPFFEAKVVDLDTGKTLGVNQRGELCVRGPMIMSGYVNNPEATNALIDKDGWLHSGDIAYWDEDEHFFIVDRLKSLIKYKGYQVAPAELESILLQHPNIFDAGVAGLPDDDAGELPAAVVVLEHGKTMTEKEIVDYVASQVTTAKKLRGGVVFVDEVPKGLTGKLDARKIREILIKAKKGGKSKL

Sequence of Focal adhesion kinase 1 (Homo sapiens) (Q05397 whole entry, looked up): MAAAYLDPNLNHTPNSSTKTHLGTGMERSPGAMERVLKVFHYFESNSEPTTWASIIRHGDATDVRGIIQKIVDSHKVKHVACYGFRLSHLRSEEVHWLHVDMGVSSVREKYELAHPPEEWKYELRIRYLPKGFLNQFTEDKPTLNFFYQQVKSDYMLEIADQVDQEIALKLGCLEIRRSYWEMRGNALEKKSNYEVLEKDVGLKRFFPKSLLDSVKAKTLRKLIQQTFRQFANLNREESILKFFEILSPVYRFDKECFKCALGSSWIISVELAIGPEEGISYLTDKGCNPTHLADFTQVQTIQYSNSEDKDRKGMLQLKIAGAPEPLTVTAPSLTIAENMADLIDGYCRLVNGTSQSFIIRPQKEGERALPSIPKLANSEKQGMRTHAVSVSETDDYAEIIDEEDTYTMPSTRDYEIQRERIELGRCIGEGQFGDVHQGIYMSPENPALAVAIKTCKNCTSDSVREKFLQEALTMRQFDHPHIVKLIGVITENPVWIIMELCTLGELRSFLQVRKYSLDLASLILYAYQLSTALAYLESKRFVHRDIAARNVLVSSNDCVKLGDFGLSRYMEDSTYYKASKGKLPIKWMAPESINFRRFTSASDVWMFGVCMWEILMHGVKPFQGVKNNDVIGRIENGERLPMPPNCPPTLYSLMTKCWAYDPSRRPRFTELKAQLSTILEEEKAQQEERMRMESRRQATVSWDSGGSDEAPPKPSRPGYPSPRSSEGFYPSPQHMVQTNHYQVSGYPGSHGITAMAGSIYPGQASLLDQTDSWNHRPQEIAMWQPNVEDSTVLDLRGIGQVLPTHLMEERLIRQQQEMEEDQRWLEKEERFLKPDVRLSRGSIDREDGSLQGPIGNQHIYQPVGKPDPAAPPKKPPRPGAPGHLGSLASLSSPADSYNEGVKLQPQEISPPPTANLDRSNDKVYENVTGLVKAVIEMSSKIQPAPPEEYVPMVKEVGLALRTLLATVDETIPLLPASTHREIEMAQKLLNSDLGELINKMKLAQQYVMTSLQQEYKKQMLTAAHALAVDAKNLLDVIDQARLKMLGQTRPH
Sequence of Follistatin (Homo sapiens) (P19883 whole entry, looked up): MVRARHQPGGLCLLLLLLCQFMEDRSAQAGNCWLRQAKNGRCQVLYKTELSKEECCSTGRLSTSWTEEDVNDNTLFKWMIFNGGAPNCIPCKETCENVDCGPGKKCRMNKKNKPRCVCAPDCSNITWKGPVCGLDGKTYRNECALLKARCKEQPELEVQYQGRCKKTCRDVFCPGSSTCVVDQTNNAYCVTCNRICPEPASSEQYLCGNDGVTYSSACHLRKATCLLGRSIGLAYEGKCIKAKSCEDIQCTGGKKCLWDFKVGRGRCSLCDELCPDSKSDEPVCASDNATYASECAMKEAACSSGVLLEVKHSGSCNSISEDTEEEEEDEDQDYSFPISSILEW
Sequence of Albumin (Bos taurus) (P02769 whole entry, looked up): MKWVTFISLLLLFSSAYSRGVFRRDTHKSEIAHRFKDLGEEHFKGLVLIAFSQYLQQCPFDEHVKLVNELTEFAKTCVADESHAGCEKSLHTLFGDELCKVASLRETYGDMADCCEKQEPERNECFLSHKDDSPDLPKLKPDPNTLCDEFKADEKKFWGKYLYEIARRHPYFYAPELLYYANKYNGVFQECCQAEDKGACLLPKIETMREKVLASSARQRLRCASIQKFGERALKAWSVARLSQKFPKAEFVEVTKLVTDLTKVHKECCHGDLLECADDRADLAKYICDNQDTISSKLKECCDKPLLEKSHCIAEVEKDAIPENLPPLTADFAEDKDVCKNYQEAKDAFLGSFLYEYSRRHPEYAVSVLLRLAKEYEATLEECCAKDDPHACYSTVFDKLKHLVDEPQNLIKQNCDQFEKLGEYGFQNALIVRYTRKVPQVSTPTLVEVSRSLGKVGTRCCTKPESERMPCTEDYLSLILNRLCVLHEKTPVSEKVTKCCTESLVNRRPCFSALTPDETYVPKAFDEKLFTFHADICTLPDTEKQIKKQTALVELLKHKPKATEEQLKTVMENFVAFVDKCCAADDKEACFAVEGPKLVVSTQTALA
Sequence of Concanavalin-A (Canavalia ensiformis) (P02866 whole entry, looked up): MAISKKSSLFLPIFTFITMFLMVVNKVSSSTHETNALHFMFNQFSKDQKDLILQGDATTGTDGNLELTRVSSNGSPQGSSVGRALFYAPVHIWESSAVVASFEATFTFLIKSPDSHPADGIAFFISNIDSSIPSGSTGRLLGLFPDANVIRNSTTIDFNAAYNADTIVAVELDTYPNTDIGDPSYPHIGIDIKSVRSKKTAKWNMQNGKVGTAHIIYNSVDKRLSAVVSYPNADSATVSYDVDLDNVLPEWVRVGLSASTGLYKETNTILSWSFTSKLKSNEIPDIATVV
Sequence of Fibroblast growth factor 2 (Homo sapiens) (P09038 whole entry, looked up): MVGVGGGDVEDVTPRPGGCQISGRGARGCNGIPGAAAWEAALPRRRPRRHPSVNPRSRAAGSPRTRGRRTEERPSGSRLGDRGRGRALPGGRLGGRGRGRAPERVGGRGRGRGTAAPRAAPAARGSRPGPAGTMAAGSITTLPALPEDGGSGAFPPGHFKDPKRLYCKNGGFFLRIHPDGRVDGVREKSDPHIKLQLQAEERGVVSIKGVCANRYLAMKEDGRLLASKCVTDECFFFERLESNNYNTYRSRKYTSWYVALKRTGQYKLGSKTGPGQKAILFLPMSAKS

For `O=C1O[C@@H](c2ccccc2)[C@@H](c2ccccc2)N2[C@@H](c3ccc(OCCO)cc3)[C@]3(C(=O)Nc4ccc(C#CCCO)cc43)[C@@H](C(=O)O)[C@H]12`, the composite z-score in the experiment with Albumin (Bos taurus) was determined as 0.559; in experiment [2], 0.955; in experiment [3], 0.516; in [4] it was 0.746; in experiment [5], 2.2; in experiment [6] it was 0.636. Further, the composite z-score in the experiment on Sam68 (KHDRBS1) amounted to 1.28; in [7] it was 1.02; in experiment [8] it was 1.15; in experiment [9], 2.76; in experiment [10] it was 1.14; in [11], 0.453. For the same compound, the composite z-score in experiment [12] worked out at 0.95; in [13] it was 1.11; in experiment [14] it was 0.871; in the experiment on Lefty1 it was 0.45; in [16] it was 1.14. Moreover, the composite Z-score in experiment [1] was 0.919 (inactive). Further, the z-score is 0.329 in experiment [15] and -1.71 (inactive) in [17].

Take `CC(C)C(=C=CC[C@H](O)c1ccccc1OCCO)C[C@H](O)c1cc(Cl)cc(Cl)c1O`: the composite z-score is 0.791 in the experiment with Albumin (Bos taurus); 0.141 in experiment [2]; -0.106 in experiment [3]; 0.664 in experiment [4]; 1.48 in experiment [5]; 0.114 in experiment [6]. The composite z-score with Sam68 (KHDRBS1) is 1.31; in experiment [7], -0.114; in [8], 1.14; in [9], -0.287; in experiment [10], 1.15; in experiment [11], 0.0701. The composite z-score is 0.866 in [12]; 1.09 in experiment [13]; 0.285 in experiment [14]; 1.27 in the experiment on Lefty1; 1.16 in experiment [16]. Further, in [1], the composite Z-score was -0.275 (inactive). Besides, the z-score in experiment [15] is 0.686; in experiment [17] it was -1.38 (inactive).

As to `C=CCOC(=O)[C@H]1[C@@H]2C(=O)O[C@@H](c3ccccc3)[C@@H](c3ccccc3)N2[C@@H](c2ccc(OCCOC(=O)[C@H]3C[C@H]4C(=O)N[C@@H](CC(C)C)C(=O)N4[C@H]3c3ccc(O)cc3)cc2)[C@]12C(=O)Nc1ccccc12`, the composite z-score was -1.5 with Albumin (Bos taurus); 0.0695 in experiment [2]; -0.0666 in [3]; 0.368 in experiment [4]; 1.74 in experiment [5]; 0.878 in [6]. In addition, the composite z-score in the experiment on Sam68 (KHDRBS1) stood at 1.31; in [7], 1.26; in experiment [8], 1.06; in experiment [9] it was 0.1; in experiment [10], 1.26; in experiment [11], 0.66. Also, the composite z-score amounted to 0.8 in experiment [12]; 1.36 in [13]; 1.79 in experiment [14]; 1.39 with Lefty1; 0.624 in [16]. Further, the composite Z-score in [1] was 0.0398 (inactive). Besides, the z-score in [15] was -1.48; in experiment [17], -0.782 (inactive).

For `COCCOC(=O)N1C(=O)[C@@]2(c3cc(C#Cc4ccc(OC)cc4)ccc31)[C@H](c1ccc(OCCO)cc1)N1[C@H](c3ccccc3)[C@H](c3ccccc3)OC(=O)[C@H]1[C@@H]2C(=O)NC[C@H](O)c1ccccc1`, the composite z-score with Albumin (Bos taurus) was found to be 0.314; in experiment [2], 0.154; in [3], 0.0022; in [4] it was 0.471; in experiment [5], 0.575; in [6], 0.511. Moreover, the composite z-score in the experiment on Sam68 (KHDRBS1) amounted to 1.3; in experiment [7] it was 0.311; in experiment [8], 1.16; in experiment [9], 1.2; in [10], 1.17; in experiment [11] it was 1.32. Moreover, the composite z-score is 0.941 in experiment [12]; 1.33 in [13]; 1.19 in [14]; 0.979 with Lefty1; 1.05 in experiment [16]. Besides, in experiment [1], the composite Z-score was 0.217 (inactive). Also, the z-score was -0.936 in experiment [15] and -0.563 (inactive) in experiment [17].

On to `C=CCC(OC(C)=O)[C@@H]1[C@@H](N(Cc2cccc3ccccc23)C(=O)Cc2ccc(OC)cc2)c2cc(OCCCO)ccc2N1C(=O)Cc1ccc2ccccc2c1` (stereo not given in full), for which the composite z-score in the experiment with Albumin (Bos taurus) is -0.0328; in [2] it was -0.0584; in [3] it was -0.159; in experiment [4] it was 0.0435; in experiment [5] it was 1.17; in [6] it was 0.078. For the same compound, the composite z-score in the experiment on Sam68 (KHDRBS1) is -0.0489; in experiment [7], 0.116; in experiment [8], -0.154; in experiment [9] it was -0.538; in experiment [10], -0.609; in [11] it was -0.495. Also, the composite z-score in experiment [12] is -0.331; in experiment [13] it was 0.688; in [14] it was 0.182; in the experiment with Lefty1, 0.353; in experiment [16] it was 0.507. Also, in experiment [1], the composite Z-score is 0.181 (inactive). For the same compound, the values for the z-score in experiment [15] and in experiment [17] were 0.309 and 0.969 (inactive), respectively.

With `COC(=O)[C@@]1(Cc2ccccc2)[C@H]2c3cc(C(=O)N(C)C)n(Cc4ccc(C(F)(F)F)nc4)c3C[C@H]2CN1C(=O)c1ccccc1`, the composite z-score amounted to 0.463 with Albumin (Bos taurus); 0.39 in experiment [2]; 0.329 in experiment [3]; 0.849 in [4]; 3.31 in [5]; 0.427 in experiment [6]. In addition, the composite z-score is 1.3 with Sam68 (KHDRBS1); -0.43 in experiment [7]; 0.715 in experiment [8]; 0.0389 in experiment [9]; 1.29 in experiment [10]; 0.74 in [11]. Also, the composite z-score in experiment [12] was 1.01; in [13], 0.714; in experiment [14], -0.428; in the experiment on Lefty1, -0.655; in experiment [16], 0.736. Besides, in [1], the composite Z-score is -0.031 (inactive). Further, the z-score in experiment [15] was 0.353; in experiment [17] it was 2.32 (inactive).

Turning to `O=C1C2C=CC(C(O)c3c(F)cccc3Cl)N(Nc3ccc([N+](=O)[O-])cc3)C2C(=O)N1c1ccccc1` (stereo not given), the composite z-score in the experiment with Albumin (Bos taurus) was 0.589; in experiment [2] it was 0.465; in [3], -0.037; in experiment [4] it was 0.804; in [5], 2.83; in experiment [6], 1.43. The composite z-score was determined as 1.3 with Sam68 (KHDRBS1); 0.268 in [7]; 1.11 in experiment [8]; 1.62 in [9]; 1.22 in experiment [10]; 0.682 in [11]. Also, the composite z-score in [12] stood at 0.931; in experiment [13], 1.36; in [14] it was 0.589; with Lefty1, 0.948; in experiment [16] it was 0.844. For the same compound, the composite Z-score in experiment [1] is -0.0608 (inactive). Further, the z-score in experiment [15] was -0.514; in experiment [17] it was 1.67 (inactive).

With `COc1ccc(C(O)C2C=CC3C(=O)NC(=O)C3N2Nc2ccc(Cl)cc2Cl)c2ccccc12` (stereo not given), the composite z-score is 0.678 with Albumin (Bos taurus); 0.0328 in experiment [2]; 0.0856 in [3]; 0.602 in experiment [4]; 1.94 in [5]; 0.709 in experiment [6]. Moreover, the composite z-score in the experiment on Sam68 (KHDRBS1) was 0.35; in [7] it was -0.359; in experiment [8], 0.934; in [9], 1.54; in [10], 1.15; in experiment [11] it was 0.486. The composite z-score in [12] is 0.925; in experiment [13], 0.797; in [14], -0.19; in the experiment on Lefty1, -0.0846; in experiment [16] it was 1.19. The composite Z-score in experiment [1] is 0.309 (inactive). In addition, the z-score in experiment [15] is -0.209; in [17], -1.93 (inactive).
